Assay results: PubChem BioAssay AID488969 (Vanderbilt High Throughput Screening Facility, 2010)
The full ranking holds about 110,000 compounds; the median of “z-score” is about -0.1, and the highest 2% start at about 2. The list comes from a sample in which the highest values are over-represented; it also holds similar structures and randomly drawn compounds. Active and inactive are the calls of the source.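 Rule for the calls: active = z-score in the third read window above 3 or below -3; inactive = the rest.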

Target: Metabotropic glutamate receptor 8 (Rattus norvegicus) (UniProt P70579)
Assay: rat mGluR8 modulators via GIRK flux, primary screen, cell-based, thallium flux, HTS (AID 488969)
Conditions: HEK293 rat mGluR8, GIRK (G protein-gated inwardly rectifying potassium channel) thallium flux, FluoZin2; at 10 µM; stronger effect = higher value; submaximal glutamate (EC20) added with thallium

Chain of Metabotropic glutamate receptor 8 (Rattus norvegicus) (P70579 whole entry, looked up): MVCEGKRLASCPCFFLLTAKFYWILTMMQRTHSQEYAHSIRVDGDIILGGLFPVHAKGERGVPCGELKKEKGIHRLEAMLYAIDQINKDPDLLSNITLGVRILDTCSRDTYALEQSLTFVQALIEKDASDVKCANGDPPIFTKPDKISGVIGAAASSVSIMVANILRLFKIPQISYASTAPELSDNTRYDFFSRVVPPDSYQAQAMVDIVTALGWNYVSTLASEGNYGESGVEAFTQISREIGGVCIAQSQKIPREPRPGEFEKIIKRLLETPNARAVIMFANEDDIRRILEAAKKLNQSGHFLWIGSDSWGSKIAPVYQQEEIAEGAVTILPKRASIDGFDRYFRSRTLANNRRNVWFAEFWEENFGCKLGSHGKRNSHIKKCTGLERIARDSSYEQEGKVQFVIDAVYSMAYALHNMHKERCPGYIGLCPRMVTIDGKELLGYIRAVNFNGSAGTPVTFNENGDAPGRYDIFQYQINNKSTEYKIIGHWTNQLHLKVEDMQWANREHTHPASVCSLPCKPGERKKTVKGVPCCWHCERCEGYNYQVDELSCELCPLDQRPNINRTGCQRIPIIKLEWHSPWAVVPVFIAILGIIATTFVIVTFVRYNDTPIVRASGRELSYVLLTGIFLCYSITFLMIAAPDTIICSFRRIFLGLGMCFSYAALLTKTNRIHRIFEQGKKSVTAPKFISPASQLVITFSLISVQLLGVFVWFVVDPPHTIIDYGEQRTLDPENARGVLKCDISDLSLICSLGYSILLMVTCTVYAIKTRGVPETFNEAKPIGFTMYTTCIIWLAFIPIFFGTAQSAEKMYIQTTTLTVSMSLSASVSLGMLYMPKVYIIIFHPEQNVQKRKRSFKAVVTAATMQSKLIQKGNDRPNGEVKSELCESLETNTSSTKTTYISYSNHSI

SMILES	z-score
O=C(/C=C/c1ccc(Br)cc1)c1ccco1	-0.0794
Cc1ccc(S(=O)(=O)/N=S(/C)c2ccccc2)cc1 (stereo unspecified)	0.693
COc1ccc(Nc2ncnc3c2cnn3Cc2ccccc2)cc1	-1.73
CCCOc1ccc(C2c3c(oc4ccccc4c3=O)C(=O)N2CCN(CC)CC)cc1OC (stereo unspecified)	0.615
O=c1c2ccccc2c(-c2ccccc2)nn1Cc1ccc(Cl)cc1	-0.152
Cc1nn(-c2ccc(F)cc2)c(Cl)c1/C=N/NC(=O)c1cccc(S(=O)(=O)N2CCCC2)c1	-0.115
COc1ccc(CC(=O)O/N=C(\N)Cc2cccc3ccccc23)cc1OC	-0.317
COc1ccc(/C=N/NC(=O)c2nc(-c3ccccc3)cc(-c3ccccc3)n2)cc1	8.06 (active)
Cc1ccc(N=Cc2cc3c(cc2O)OC(N)=C(C#N)C3c2ccccc2)cc1 (stereo unspecified)	6.28 (active)
COC(=O)N/N=C/c1ccc([N+](=O)[O-])o1	-0.0263
Clc1ccccc1CN1CCC(Cc2ccccc2)CC1	-0.0513
CC(C)(C)CC(C)(C)NCC(O)COc1c(F)cc(Br)cc1F (stereo unspecified)	3.25 (active)
O=C(c1ccccc1)c1ccc(OCC(O)CN2CCOCC2)cc1 (stereo unspecified)	-0.0655
CC(=O)Nc1ccc(SCC(=O)c2cc(C)n(-c3ccccc3F)c2C)cc1	4.45 (active)
CCNC(=O)NC(=O)COC(=O)CCCSc1nc2ccccc2[nH]1	3.23 (active)
O=C(CSc1nc2cc(C(F)(F)F)ccc2n1Cc1ccccc1)NC1CCS(=O)(=O)C1 (stereo unspecified)	-0.137
Cc1ccc(NC(=S)NNc2ncc(C(F)(F)F)cc2Cl)c(C)c1	2.04
CC(C)(C)C(=O)Nc1ccccc1C(=O)OCC(=O)c1ccc2c(c1)OCCO2	-0.731
CSc1nnc(Nc2ccccc2C)s1	-0.0316
OCCCc1nc2n(n1)C(c1ccccc1Cl)C=C(c1cccs1)N2 (stereo unspecified)	-1.48
C=CCn1c(SCc2c(C)noc2C)nc2sc3c(c2c1=O)CCCCC3	-0.236
Cc1ccc(C)c(NC(=O)Cc2csc(-c3ccccc3)n2)c1	-0.0885
O=C1CC(c2cccs2)Sc2nc3ccccc3n21 (stereo unspecified)	1.16
O=C(NCc1ccncc1)C(=O)Nc1nc(C23CC4CC(CC(C4)C2)C3)cs1	0.792

SMILES	z-score
CC(C)OC(=O)/C(=C\C=C\c1ccccc1)NC(=O)c1ccccc1	-0.143
N=c1c2c(-c3ccccc3)c(-c3ccccc3)n(Cc3ccco3)c2ncn1Cc1ccccc1	0.528
CCOC(=O)CCc1c(C)c2ccc(OCC(=O)N(CC)CC)c(C)c2oc1=O	-0.0102
O=c1[nH]c2cccnc2n1Cc1ccco1	0.26
COC(=O)CN1C(=O)CSc2ncccc21	0.767
O=C(/C=C/c1ccc(S(=O)(=O)N2CCOCC2)cc1)NCc1ccccc1	-0.687
Cc1ccc(C(=O)NC(=S)Nc2ccc(Oc3ccc(Cl)cc3)cc2)cc1	0.157
COC(=O)c1ccc(C(=O)OC)c(NC(=O)CSc2ccccn2)c1	-0.644
COc1ccc(-c2cc(C(F)(F)F)nc(SCC(N)=O)n2)cc1	0.362
O=C(CN1CCN(C(=S)NC2CCCC2)CC1)Nc1ccc(Oc2ccccc2)cc1	-0.13
CC(C)(CO)Nc1nc(N2CCCC2)nc(N2CCCC2)n1	2.09
CNC(=O)c1sc(-c2ccccc2)nc1C	-0.396
COc1cc(/C=N/NC(=O)c2sc(N)c(C#N)c2C)cc(Br)c1O	-0.544
S=c1[nH]nc(-c2ccc3ccccc3n2)n1-c1ccccc1Cl	0.0824
CN(C)CCCOc1ccc(C(C)(C)c2ccccc2)cc1	3.07 (active)
CC(C)OC(=O)c1cc2c(ccn2C)n1CC(=O)N(Cc1ccccc1)c1ccccc1	-0.243
O=C(CCc1c[nH]c2ccccc12)NCc1ccc2c(c1)OCO2	-0.143
COc1ccc(C(CCNCc2ccccc2F)c2ccc(F)cc2)cc1 (stereo unspecified)	3.61 (active)
O=C(NC(Nc1nc2ccc([N+](=O)[O-])cc2s1)(C(F)(F)F)C(F)(F)F)c1cccnc1	0.978
COc1ccc(CC(=O)NCc2ccco2)cc1OC	-0.0499
CCn1c(=N)n(CCOc2ccc(OC)cc2)c2ccccc21	-0.158
Cc1ccc(NC(=O)C(=O)NNC(=O)c2ccccc2C)cc1Cl	-0.171
Cc1ccc(C(=O)NC(=S)Nc2ccccc2N2CCCC2)cc1[N+](=O)[O-]	0.134
O=C(NC(=S)N1CCCCC1)C12CC3CC(CC(C3)C1)C2	5.6 (active)

SMILES	z-score
COc1ccc(/C=N/Nc2cc(C)nc(NS(=O)(=O)c3ccc(C)cc3)n2)cc1	-0.501
CS(=O)(=O)N1CCC(C(=O)NCc2ccco2)CC1	0.432
CCC(C)c1ccccc1NC(=O)COC(=O)c1ccc2[nH]c3c(c2c1)CCCC3 (stereo unspecified)	-0.0793
Cc1ccccc1-n1c(O)c(/C=N/N2CCCCC2c2cccnc2)c(=O)[nH]c1=O (stereo unspecified)	-0.187
CC(=O)OCC(=O)Nc1ccc(N=Nc2ccccc2)cc1	0.277
COc1ccc(C(=O)NCc2ccccc2)cc1Br	-0.234
CC(=O)Nc1ccc(S(=O)(=O)NNC(=O)c2cc3c4ccccc4n(C)c3s2)cc1	-0.78
C=CCNc1cnn(CC(C)=O)c(=O)c1Br	-0.0909
O=C(COC(=O)c1cnccn1)c1ccc2ccccc2c1	0.118
Cc1sc(NC(=O)c2ccc(Br)s2)c(C(N)=O)c1C	0.0217
O=C(NCC(=O)N(CC1CCCO1)C(C(=O)NC1CCCCC1)c1ccc(F)cc1)c1ccco1 (stereo unspecified)	0.579
CC(C)CC(=O)Nc1cccc2c1C(=O)N(c1ccccc1)C2=O	-3.2 (active)
CCOC(=O)c1c(NS(=O)(=O)Cc2ccccc2)sc2c1CCCC2	17.1 (active)
CCn1c(SCc2nc3sc(C(=O)O)c(C)c3c(=O)[nH]2)nc2ccccc21	-0.449
CSc1ccccc1NC(=O)COc1ccccc1Cl	-1.54
C=C(C)CN=C1SC(C(=O)Nc2sc3c(c2C(=O)OC)CCC3)C(N)=C1C(N)=O (stereo unspecified)	0.236
O=C(CCCC(=O)NC1CCCC1)NC1CCCC1	-0.0851
COc1ccc(NC(=O)C2CCN(C(=O)c3cccs3)CC2)cc1	0.195
COC(=O)CSc1nc2ccccc2o1	-0.541
CCOc1cc(C2C(C#N)=C(N)OC(C)=C2C(C)=O)cc(Br)c1O (stereo unspecified)	-1.08
Cc1cccc(-n2c(O)c(/C=N/NC(=O)c3ccccc3Cl)c3ccccc3c2=O)n1	5.65 (active)
CCc1ccc(NCc2cc3c(C)nn(-c4ccccc4)c3[nH]c2=O)cc1	5.48 (active)
Cc1ccc(-c2noc(CCC(=O)N(C)c3ccccc3C)n2)cc1	0.361
CN=C1SC(CC(=O)Nc2sc(C)c(C)c2C(=O)OC)C(=O)N1C (stereo unspecified)	-0.51

SMILES	z-score
CCC(c1nnnn1C(C)(C)C)N1CCN(C2CCCC2)CC1 (stereo unspecified)	0.224
CCn1cc(C(=O)NC(=S)Nc2sc3c(c2C(=O)OC)CCCCCC3)cn1	-0.247
COc1ccc(C2C3=C(CC(C)(C)CC3=O)Nc3cc4c(cc32)OCO4)cc1 (stereo unspecified)	-0.138
CC(C)OCCCNC(=O)c1cc2c(=O)n(C)c3ccccc3c2n1C	-0.527
O=C(NC1CCCCCC1)C1C2C=CC3(CN(Cc4cccnc4)C(=O)C13)O2 (stereo unspecified)	0.211
Cc1cc(-c2n[nH]c(=S)n2/N=C/C(Cl)=C/c2ccccc2)n[nH]1	-0.527
Cc1cccc(OCC(O)CN2C(C)(C)CC(O)CC2(C)C)c1C (stereo unspecified)	1.1
COc1cccc2cc(C(=O)n3ccc(C)n3)c(=O)oc12	-1.33
CCOCc1c(C(=O)OCC(=O)Nc2ccc(C)c(S(=O)(=O)N(C)C)c2)oc2ccccc12	9.51 (active)
CCOC(=O)c1c(NC=O)sc2c1CCC2	-0.85
O=C(Nc1cccc(C(F)(F)F)c1)c1cc(-c2cccs2)on1	-0.52
Cc1cccc(/C=C2\CS/C(=C\c3cccc(C)c3)C2=O)c1	-0.0758
Cc1occc1-c1nnc(SCC(=O)N(C)CCC#N)n1N	0.286
COc1ccc(C(=O)N2C(=S)NC(=O)/C2=C\c2ccc(C)cc2)cc1	2.75
C/C(=N\NC(N)=S)C12CC3CC(CC(C3)C1)C2	2.47
CC(C)NC(=S)NC(=O)c1ccc(-c2ccccc2)cc1	0.201
COc1ccc(Oc2coc3cc(OC(=O)N4CCOCC4)ccc3c2=O)cc1	-0.0315
COc1ccc(-c2nc(N)n(C(=O)c3ccc(C)cc3)n2)cc1	0.106
Cn1ncc2c(=O)n(CC(=O)NC34CC5CC(CC(C5)C3)C4)cnc21	-0.265
CCn1c(SCc2ccc(Cl)cc2)nc2nc3c(cc2c1=O)CCCC3	0.193
CCOc1ccccc1OCCCCCc1c(C)n[nH]c1C	3.05 (active)
CCC(C)N1CC(C(=O)O)CC1=O (stereo unspecified)	-0.0459
C=CC(=O)Nc1ccc(Br)cc1	0.0392
Clc1ccc(OCc2cc(-c3ccccc3)no2)cc1Cl	-0.0469

SMILES	z-score
Cc1c(C(=O)NCc2cccnc2)oc2ccc(S(=O)(=O)N3CCCCC3)cc12	1.3
Cc1ccccc1OCC(=O)N/N=C/c1cccn1C	2.42
Cc1cc(C)n2nc(SCc3cc(=O)n4ccccc4n3)nc2n1	-0.0377
Cc1cc(C(=O)N2CCN(CCc3ccccc3)CC2)no1	8.2 (active)
C/C(=N\NC(=O)c1ccc(C)cc1C)c1ccc(-n2ccnc2)cc1	-0.0942
CCc1nc(C)ccc1OC(=O)C12CC3CC(CC(C3)C1)C2	0.238
Cc1cc(C)n2nc(C(=O)NCc3ccccc3)cc2n1	0.128
O=C(NC(=S)N1CCOCC1)C12CCC3CC(CC(C3)C1)C2	0.411
O=S(=O)(Cc1ccccc1Cl)Nc1ccccn1	1.91
CC12CCC(C(=O)N3CCCc4ccccc43)(CC1=O)C2(C)C (stereo unspecified)	3.5 (active)
COc1ccc(-c2noc(CCC(=O)NCC3CCN(Cc4cccc(C)c4)CC3)n2)cc1	0.183
O=C(Nc1nnc(-c2ccccc2Cl)o1)c1ccc(S(=O)(=O)N2CCCCCC2)cc1	13.1 (active)
O=C(NCCc1ccc(Cl)cc1)C1CCC(=O)N1Cc1ccccc1Cl (stereo unspecified)	-0.0695
CCN1CCN(Cc2c(O)ccc3c(=O)c(-c4ccc(OC)c(OC)c4)c(C)oc23)CC1	-0.348
CC(C)COC(=O)c1cc(=O)[nH]c2ccccc12	1.23
CC(C)C(=O)OCC(=O)Nc1ccc(N=Nc2ccccc2)cc1	10.5 (active)
Cc1ccc(C(=O)N/N=C(/CC(=O)c2cccs2)C(F)(F)F)cc1	7.05 (active)
Cc1sc2ncnc(N3CCOCC3)c2c1C	-0.134
COc1ccc(Cn2nnnc2C(c2ccccc2Cl)N2CCN(C3CCCC3)CC2)cc1 (stereo unspecified)	1.79
Cn1nnc(NC(=O)COc2ccc(C3CCCCC3)cc2)n1	0.85
